Results as given in the supplement of paper PMC3484114.
± gives the standard deviation.

System: OVCAR-3-derived ovarian cancer stem-like cells (spheroids)
Experiment: cell growth relative to untreated control; higher = more growth (less inhibition)
Details: 2.29 µM; 96 h
Outline: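 After trypsin dissociation, OVCAR-3 spheroid-derived stem-like cells were placed in ultra-low attachment 96-well plates at 50,000 cells/mL in stem cell medium and preincubated for 24 h. Treatment at 2.29 uM followed for 96 h at 37°C, 5% CO2, with 4 replicate wells per compound. A 4 h TOX8 resazurin fluorescence read (ex 560/em 590 nm) gave viability, from which percent growth relative to untreated wells was derived after blank subtraction and Grubbs outlier removal.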

Row | Compound | cell growth
1 | O=C(NC1=C(Cl)C(=O)c2ccccc2C1=O)C(=O)C(C(=O)c1ccc2ccccc2c1)C1OC(=O)c2ccccc21 (centres undefined) | 89.6 ± 20%
2 | CCOC(=O)Nc1nc2ccc(Cn3cccc3)cc2[nH]1 | 127 ± 20%
3 | CC(=O)NC(CC(C)C)C(=O)NC(Cc1ccccc1)C(=O)CCl (centres undefined) | 88.6 ± 12%
4 | CC(C)(O)CCC(O)C(C)(O)C1CCC2(O)C3=CC(=O)C4(O)CC(O)C(O)CC4(C)C3CCC12C.CC(C)(O)CCC(O)C(C)(O)C1CCC2(O)C3=CC(=O)C4CC(O)C(O)CC4(C)C3CCC12C (centres undefined) | 98 ± 21%
5 | C[n+]1c(-c2ccc(/C=C/C=N/NC(=O)c3ccc(C(=O)N/N=C/C=C/c4ccc(-c5cn6ccccc6[n+]5C)cc4)cc3)cc2)cn2ccccc21 | 138 ± 18%
6 | O=C(CC1(O)C(=O)Nc2c(Cl)ccc(Cl)c21)c1ccc(Cl)cc1Cl (centres undefined) | 123 ± 11%
7 | O=C(O)c1ccc(NC(c2ccccc2)c2ccc3cccnc3c2O)cc1 (centres undefined) | 89.7 ± 46%
8 | CC(=O)N(C)c1ccc(Nc2cc(C)[nH]c3ccc4ncnc4c23)cc1 | 81.9 ± 23%
9 | O/N=C(\CC(O)(C(F)(F)F)C(F)(F)F)c1cccc(Cl)c1 | 87.8 ± 16%
10 | N=C1C=C(N)C(=O)c2[nH]c(=O)ccc21 | 95.3 ± 55%
11 | O=C(c1ccccc1)C(c1ccccc1)C1(O)C(=O)Nc2c(Cl)cc(Cl)cc21 (centres undefined) | 114 ± 29%
12 | CC(=O)SC(SC(C)=O)SC(C)=O | 97.1 ± 26%
13 | O=[N+]([O-])c1ccc(N=Nc2c(O)[nH]c3ccccc23)c([N+](=O)[O-])c1 | 132 ± 29%
14 | CCOC(=O)Cc1c(C)c2cc(C(=O)c3ccccc3)c(O)cc2oc1=O | 98 ± 18%
15 | Nc1ccc2c(c1)CN1C(=O)c3ccccc3C1=N2 | 72.9 ± 5.6%
16 | O=C(O)c1ccccc1-c1ccccc1C(=O)Nc1ccc2c(c1)Cc1ccccc1-2 | 80.8 ± 29%
17 | C[n+]1ccc(Nc2ccc(NC(=O)c3ccc(Nc4cc[n+](C)c5ccc([N+](=O)[O-])cc45)cc3[N+](=O)[O-])cc2)cc1 | 70 ± 17%
18 | CC1(C)CCCC2(C)C3=C(CCC12)C(=O)OC3 (centres undefined) | 84.4 ± 24%
19 | CN(C)CCCN1c2ccccc2Sc2ccc3ccccc3c21 | 117 ± 58%
20 | [N-]=[N+]=NC1=NNC2(C(=O)N1)c1ccccc1-c1ccccc12 | 99.3 ± 38%

Row | Compound | cell growth
21 | O=C(Nc1ccccc1-c1nn(C(=S)Nc2ccccc2)c(=S)n(C(=S)Nc2ccccc2)c1=O)C(F)(F)F | 84.8 ± 15%
22 | COC1CC(C)C(OC)c2cc(O)cc(c2O)NC(=O)/C(C)=C/C=C\C(C)C(OC(N)=O)/C(C)=C/C(C)C1OC (centres undefined) | 29 ± 4.8%
23 | Cc1ccc(/C=C2\CNC/C(=C\c3ccc(C)cc3)C2=O)cc1 | 44.5 ± 10%
24 | Cc1cc(O)c(C(C)C)cc1C1(c2cc(C(C)C)c(O)cc2C)OC(=O)c2ccccc21 | 104 ± 32%
25 | CCCCCC/C=C\CCCCCCCCCc1cccc(OC)c1O | 115 ± 69%
26 | COC1OC(COCc2ccc(Cl)cc2)C(OCc2ccc(Cl)cc2)C1O (centres undefined) | 110 ± 26%
27 | COC(=O)C1=CC(=O)C(C(=O)Nc2ccc(OC)cc2)C(c2ccccc2)O1 (centres undefined) | 96.3 ± 45%
28 | C=C(CN(C)C)C(=O)c1ccccc1Cl | 84 ± 22%
29 | NC(=S)NN=Cc1ncccc1O | 95.3 ± 16%
30 | CCCCCCCCCCCCC(O)C(=O)O (centres undefined) | 115 ± 19%
31 | Nc1nc(N)c(N=Nc2ccccc2)c(=O)[nH]1 | 84.4 ± 21%
32 | Cn1cnc([N+](=O)[O-])c1Sc1nnc(-c2cccnc2)n1C | 151 ± 61%
33 | Cc1ccc2ccc3ccc(C)nc3c2n1 | 18.5 ± 10%
34 | N#CC1(C#N)C2C=CC(c3coc4cccc2c34)C1(C#N)C#N (centres undefined) | 20.9 ± 5.5%
35 | CC[C@@]1(O)C[C@H](O[C@H]2C[C@H](N(C)C)[C@H](O[C@H]3C[C@H](O)[C@H](O[C@H]4CCC(=O)[C@H](C)O4)[C@H](C)O3)[C@H](C)O2)c2c(cc3c(c2O)C(=O)c2c(O)cccc2C3=O)[C@@H]1C(=O)OC | 48.2 ± 42%
36 | CC1OC(CC(=O)O)CC2=C1C(=O)c1c(O)cccc1C2=O (centres undefined) | 130 ± 42%
37 | Cc1cc2c(cc1C)[n+](=O)c(C(=O)/C=C/c1ccccc1[N+](=O)[O-])c(C)n2[O-] | 123 ± 66%
38 | COc1cc(NC(C)CCCN)c2ncccc2c1 (centres undefined) | 56.5 ± 7%
39 | CCOC(=O)Cc1cc(=O)oc2cc(O)ccc12 | 80.4 ± 11%
